This is one part of a sample in which hits are shown more often than they occur.
Shiga toxin inh: Shiga toxin inhibition; hit rate 9.2% among 290,000; inhibition, % at 38.7 µM; Vero cells, Shiga toxin protein synthesis inhibition reporter; in the data active = inhibition mostly above about 28%, no sharp cut-off; inactive = mostly below about 43%; note: 0% is about no effect
AmpC inh no detg: inhibitors of E. coli AmpC beta-lactamase without detergent; AID 485341; AmpC nitrocefin hydrolysis, absorbance 480 nm, 0.0001% Triton; Potency, µM (highest dose often 57.1 µM), inactives show top-dose activity change, negative = inhibition, most hits filed as inhibitors; P00811; hit rate 0.52% among 330,000;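 note: potency is the fitted concentration of half-maximal effect; plate controls were no compound for no effect and no enzyme for full effect; nearly all actives have a fitted effect of over 20% in size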
Target sequence (P00811 whole entry, looked up): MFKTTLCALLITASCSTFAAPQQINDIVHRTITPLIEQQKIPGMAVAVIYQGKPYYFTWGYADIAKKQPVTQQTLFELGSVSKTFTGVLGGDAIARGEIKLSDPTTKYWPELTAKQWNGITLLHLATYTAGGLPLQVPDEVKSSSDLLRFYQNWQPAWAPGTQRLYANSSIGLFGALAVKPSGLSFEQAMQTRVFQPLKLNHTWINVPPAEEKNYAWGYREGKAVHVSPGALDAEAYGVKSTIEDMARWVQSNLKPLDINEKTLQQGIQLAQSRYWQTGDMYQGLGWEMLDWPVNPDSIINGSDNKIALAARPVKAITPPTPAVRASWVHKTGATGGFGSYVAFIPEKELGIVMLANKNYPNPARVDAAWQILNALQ
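20 mM phosphate pH 7.0 + 0.01% (detergent screen) or 0.0001% Triton X-100; 5.3 nM AmpC reagent; cpd preinc 15 min RT; nitrocefin (800 uM stock) to start; A480 q20 s × 4 min; Activity was normalised to no-enzyme and no-compound control wells.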
AmpC detergent: AmpC beta-lactamase inhibition with detergent present; Potency, µM (highest dose often 114 µM), for inactives: top-dose activity change, negative = inhibition, usual class: inhibitors; AmpC hydrolysis of nitrocefin, absorbance 480 nm, 0.01% Triton; hit rate 0.041% among 370,000;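 note: potency is the fitted concentration of half-maximal effect; 0% = no-compound wells and -100% = no-enzyme wells; nearly all actives have a fitted effect of over 25% in size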
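AmpC (5.3 nM in the dispensed reagent) in 20 mM phosphate pH 7.0 with 0.01% (detergent screen) or 0.0001% Triton X-100 was preincubated with compounds for 15 min at room temperature. Nitrocefin was then added from an 800 uM solution, and hydrolysis was followed at 480 nm.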
NS1 inh: blocks influenza NS1 protein function | AID 2326 | Potency, µM (titrated, usually from 46.1 µM), for inactives: at the top dose activity, positive = more growth | hit rate 0.4% among 270,000; calls by dose curve; note: potency is the fitted concentration of half-maximal effect; actives are rising curves; nearly all actives have a fitted effect of over 50% in size
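S. cerevisiae expressing influenza A NS1, grown in glucose, washed, then diluted 1:100 into pH 6.0 -URA galactose medium with 23 nl compound. Growth recovery read as OD600; NS1-free strain serves as control.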
CHX counter: counter-screen for Shiga toxin inhibitors: cycloheximide protein synthesis inhibition; cell reporter, cycloheximide protein synthesis inhibition counterscreen; max response, %; AID 2314; hit rate 12% among 300,000; in the data active = max response mostly above about 13%, no sharp cut-off; inactive = mostly below about 14%; note: read at 38.3 µM for the half of the compounds with a filed dose; 0% is about no effect
Starred values were filed as active, the others as inactive; ? = inconclusive; . = no result shown. Unless noted, calls come from the whole dose curve; as a rule, active = well fitted curve in the direction sought with a large enough effect; inconclusive = small, poorly fitted or top-dose-only effect, or another doubt; inactive = no such curve, though single readings can be large; an effect the other way counts as inactive or inconclusive.

SMILES | Shiga toxin inh | AmpC inh no detg | AmpC detergent | NS1 inh | CHX counter
CCCCOc1ccccc1C(=O)N(Cc1sccc1C)C1CCS(=O)(=O)C1 (stereo not drawn) | . | . | 11.1% | . | .
Cc1nc(SCC(=O)OC(C)(C)C)c2c3c(sc2n1)CCCC3 | . | . | 16.2% | . | .
O=C(CSc1ncc(-c2ccc(Cl)cc2)[nH]1)Nc1ccccc1F | . | . | 8.7% | . | .
COc1ccc2c(c1)c1c(c(=O)n(Cc3ccccc3)c(=O)n1CC(=O)Nc1ccc(C)cc1C)n2C | . | . | 19.7% | . | .
COc1ccc(NC(=O)c2ccc3c(c2)OCO3)cc1Cl | 76.2* | -19.4% | -13.9% | -34.8% | 66.4*
CSc1nnc(-c2cc3c(s2)-c2ccccc2CC3)o1 | 79.8* | ? | 2.1% | 3.0% | 24.8*
CNS(=O)(=O)c1cc(-c2nnc(Nc3cc(C)ccc3C)c3ccccc23)ccc1C | . | . | 1.0% | . | .
O=C(NNC(=S)NC1CCCCC1)c1sc2ccccc2c1Cl | 27.2 | -8.3% | ? | -23.0% | 10.2*
O=[N+]([O-])c1cccc(-c2csc(N/N=C/c3cccc(O)c3)n2)c1 | 104.5* | -49.5% | 13.8% | . | 28.0*
CCCCNC(=O)c1cnc2c(-c3ccc(OCC)c(OCC)c3)c(C)nn2c1-c1ccccc1 | . | . | 18.3% | . | .
COC(=O)c1ccc(NC(=O)c2ccccc2NS(C)(=O)=O)cc1 | 47.6* | -19.9% | 5.2% | -3.0% | 24.3*
COc1ccc(-n2ncc3c(N(C)C4CCCCC4)ncnc32)cc1 | 73.7* | -3.8% | 3.0% | 0.0% | 44.7*
CN1C(=O)c2ccc(N3CCCC3)cc2C1=O | 55.1* | -14.7% | ? | -54.2% | 15.2*
Cc1ccccc1-c1nnc(-c2ccccc2C)o1 | 42.2* | -23.2% | 0.0% | -12.4% | 23.4*
Cc1nc(C(=O)NNC(=O)c2ccc(Cl)cc2)c(C(F)(F)F)o1 | 7.9 | -17.6% | 1.8% | -5.6% | -1.7
Cc1ccccc1NC(=S)NC(=O)/C=C/c1ccco1 | 13.0 | 5.62µM* | -3.3% | 26.8% | 17.4
O=C(COC(=O)COc1ccccc1[N+](=O)[O-])Nc1cccc(Br)c1 | -6.0 | -19.4% | -22.9% | -28.4% | 15.1*
Cc1cccc(Cc2cnc(NC(=O)C3Cc4ccc(C)cc4C(=O)O3)s2)c1 (stereo not drawn) | . | . | -0.9% | . | .
CC(C)(C)c1ccc(SCCc2ccccn2)cc1 | 88.5* | -0.5% | 7.3% | -8.3% | 40.1*
CN(C(=O)c1ccccn1)c1nnc(-c2cnccn2)s1 | 90.8 | -20.0% | -2.2% | -1.0% | 39.9*
Clc1ccccc1/C=C\c1ccnc2ccccc12 | . | . | . | -19.1% | .
CCOC(=O)C1CCCN(C(=O)Cn2ncn3c(cc4sc(CC)cc43)c2=O)C1 (stereo not drawn) | . | . | 18.0% | . | .
CC(=O)Nc1c(C)nn(-c2ccc(C)c(C)c2)c1C | -9.4 | -9.5% | 4.0% | 2.5% | 3.1
Cc1ccc(CNCc2ccccc2)s1 | . | . | -3.4% | . | .
O=C(CCN=C1NS(=O)(=O)c2ccccc21)OCC(=O)c1ccccc1Cl | . | 39.8µM* | 4.4% | . | .
SMILES | Shiga toxin inh | AmpC inh no detg | AmpC detergent | NS1 inh | CHX counter
CN1CCN(C(=O)/C=C\c2ccc(Cl)cc2)CC1 | 1.6 | -28.0% | -11.2% | 5.6% | -1.4
CC(C)(C)c1ccc(NC(=O)CCNC(=O)c2ccco2)cc1 | 33.5 | -0.6% | -13.1% | -9.2% | 18.6*
O=c1[nH]c(SCCOc2ccccc2F)nc2ccccc12 | 60.5* | -30.8% | -4.5% | -1.4% | 33.1*
O=C(/C=C/c1cccs1)Nc1ccc(S(=O)(=O)Nc2ncccn2)cc1 | -7.7 | -23.7% | 0.0% | -2.2% | 0.8
COc1cc(CCC(=O)N2CCN(S(=O)(=O)c3ccc(C)cc3)CC2)cc(OC)c1OC | . | 31.8% | 3.0% | . | .
CCOc1ccc(-c2cc3c(=O)n(CC(=O)Nc4cc(F)ccc4C)ccn3n2)cc1 | . | . | 10.7% | . | .
CC(c1ccccc1)c1nnc(N)s1 (stereo not drawn) | 2.7 | -11.5% | 1.3% | 1.7% | -2.3
Cn1c(SCC(=O)OCc2ccccc2)nnc1-c1ccco1 | -4.1 | -5.9% | -8.3% | -14.0% | -2.5
O=C(O)C/C(=C\c1ccccc1)C(=O)O | . | . | . | -1.7% | .
Cc1ccccc1C(=O)NNC(=O)c1ccoc1C | 20.0 | -5.0% | 4.7% | 4.9% | 2.0
Cc1cc(/C=C2/C(=O)NN(c3ccccc3)C2=O)c(C)n1-c1cccc(O)c1 | 59.7* | -52.1% | -3.9% | 2.2% | 57.4*
CC(=O)NC1C(=O)N=C(SCC(=O)NC2CCCCC2)NC1=O (stereo not drawn) | 57.3* | -13.3% | -15.0% | -4.5% | 21.8*
CCN(CC)c1ccc(S(=O)(=O)N2CCOCC2)cc1NC(=O)CSc1n[nH]c(N)n1 | 44.1* | -7.9% | 5.4% | 2.2% | 44.8*
COC(=O)C1=C(C)N(CCc2c[nH]c3ccccc23)C(=O)/C1=C\N(C)C | 14.6 | -4.5% | 0.4% | -1.2% | 1.1
CCc1nn(C(C)C(=O)NCc2ccc(Cl)cc2)c(=O)c2cc3occc3n12 (stereo not drawn) | 10.6 | 19.5% | 2.8% | -5.2% | 12.3*
CCc1cccc(NC(=O)CCn2c(=O)c3cccn3c3cccnc32)c1 | . | . | -7.0% | . | .
Oc1ccc(Br)cc1/C=N/n1cnc2ccccc21 | 60.2* | -30.8% | -10.2% | -61.2% | 41.2*
C/C(=N\Nc1ccc(C(=O)O)cc1)c1ccc(S(=O)(=O)NCc2ccco2)cc1 | 76.9* | -23.8% | 6.9% | -1.4% | 45.2*
CC(C)N(Cc1cnn(C)c1)Cc1nc(COc2ccccc2)no1 | -10.8 | 176.4% | -2.9% | 0.3% | -4.8
Cc1ccc(NC(=O)N2CCCCCC2)cc1C | 69.0* | -4.9% | 1.8% | 7.3% | 44.3*
Cc1ccnc(NCc2ccccc2O)c1 | . | -29.8% | -13.1% | -7.9% | 14.2*
CCCSC1=NN2CCCC(=O)N=C2S1 | 93.1* | -6.7% | 3.5% | . | 26.9*
O=C(N/N=C/c1ccco1)c1cc(-c2cccc3ccccc23)n[nH]1 | 58.0* | -55.1% | 2.4% | -51.9% | 26.3*
CCN(CC)S(=O)(=O)c1ccc(O)c(NC(=O)c2ccc(N3CCOCC3)c([N+](=O)[O-])c2)c1 | -2.5 | 20µM* | 0.8% | 25.0% | -4.9
CCN1CCc2nc(N)oc2CC1 | . | -16.1% | 0.1% | -3.1% | .
SMILES | Shiga toxin inh | AmpC inh no detg | AmpC detergent | NS1 inh | CHX counter
O=C(Cn1ncc2ccsc2c1=O)N1CCN(c2ccccc2F)CC1 | . | . | 17.1% | . | .
Cc1ccc2c(nc3s/c(=C\c4ccc(-c5ccccc5C(=O)O)o4)c(=O)n32)c1C | -0.2 | -25.9% | -7.6% | 7.4% | 6.5
CC(C)(C)C(=O)Nc1nnc(CSCc2ccccc2F)s1 | 105.4* | 7.8% | -6.6% | 12.1% | 90.2*
CN1C(=O)c2ccc(N(C)C)cc2C1=O | 25.9 | -4.6% | -1.0% | -0.8% | 7.0
CCOC(=O)Nc1cc(Br)c2c(c1)OCCO2 | 41.5 | -21.7% | -0.7% | -8.6% | 33.6*
Cc1ccc(Nc2nc(C(=O)NCCCN3CCOCC3)cs2)cc1 | 16.1 | 13.5% | ? | -2.6% | -1.3
